These sequences were tested against MYCBPAP (assay: pooled miR-30 sensor sort-seq; sequence = guide strand). Settings: shRNA.
TTTCTTGTCATCCTTTGCCTTG was tested, and the sensor-assay potency score (higher = more potent) was -0.95. Sequence TGCAATTCTCTTAAAATCCTGG has a sensor-assay potency score (higher = more potent) of -0.695. For TTGTAGGACATTGCTAACAGGT, the sensor-assay potency score (higher = more potent) was -0.808. In the case of TCTCCTTGTAGGACATTGCTAA, the sensor-assay potency score (higher = more potent) is reported as -0.62. TTGTGCTTCTTGCTGTTGGGAC showed a sensor-assay potency score (higher = more potent) of -0.31. TTTTCTTTGACATTCTCTGAGG gave a sensor-assay potency score (higher = more potent) of -0.601. In the case of TTCTTTGTCTTTGATCCCCAGT, the sensor-assay potency score (higher = more potent) is reported as -0.525.

The sequences below were run against MYCL1 in the same assay as above. Settings: shRNA.
TCTTTTCTGCAACTGCTGCTGC was tested, and the sensor-assay potency score (higher = more potent) was 0.0557. TTCTTCCAGATGTCCTCGCTGG showed a sensor-assay potency score (higher = more potent) of -0.137. With TCATTCTCCGAGTCGCTTGGGC the sensor-assay potency score (higher = more potent) was -0.392. ATAGTCGTAGAAATAGTGCTGG gave a sensor-assay potency score (higher = more potent) of 0.222. With TTCTTTTCTGCAACTGCTGCTG the sensor-assay potency score (higher = more potent) was -0.121. TCAATTTCTTCATTCTCCGAGT gave a sensor-assay potency score (higher = more potent) of 0.102. With AATTCTTTTCTGCAACTGCTGC the sensor-assay potency score (higher = more potent) was -0.74. ATCAATTTCTTCATTCTCCGAG was tested, and the sensor-assay potency score (higher = more potent) was 0.219. Work on TAGTCGTAGAAATAGTGCTGGT yielded a sensor-assay potency score (higher = more potent) of -0.671. TTGCTTAGGATCACTACTTTGG showed a sensor-assay potency score (higher = more potent) of -0.448. Sequence TTTCTCTGTAGCCATCCTCTTC has a sensor-assay potency score (higher = more potent) of -0.97. With TTAGGATCACTACTTTGGGGGC the sensor-assay potency score (higher = more potent) was -0.971.

What follows are sequences tested against MYH14 in the same assay as above. Settings: shRNA.
TTGTCATTCTTCACTGTCTTGG showed a sensor-assay potency score (higher = more potent) of -0.287. Sequence TTTCCGTCTTCCCAGCTCCAGA has a sensor-assay potency score (higher = more potent) of -1.5. Work on TTGAGGCGCAGAACCAGCCAGC yielded a sensor-assay potency score (higher = more potent) of -0.999. In the case of TTGTAGTCGACCTTGCCCGCGT, the sensor-assay potency score (higher = more potent) is reported as -0.308. Work on TTCACCTTGGTAAACAGCCGCC yielded a sensor-assay potency score (higher = more potent) of -0.755. For TGTCAGGATCTCGTATCGCTGC, the sensor-assay potency score (higher = more potent) was -0.48. Sequence TAGTGGAGAACACTGAAGTCGG has a sensor-assay potency score (higher = more potent) of -0.73. TAGAGCTGTCCCACTGTCCGGA gave a sensor-assay potency score (higher = more potent) of 0.0775. For TTCCTCTGCCTCCTCGTCGGAT, the sensor-assay potency score (higher = more potent) was -1.06. For TCATCTGCCATCTCATCCCGGT, the sensor-assay potency score (higher = more potent) was -0.0949. TTGGTGTTTTCCGTCTTCCCAG gave a sensor-assay potency score (higher = more potent) of -1.05. In the case of TCTGGTCTCTTGCTCTAGCTGC, the sensor-assay potency score (higher = more potent) is reported as -0.396.

Each sequence was assayed against MYL4 in the same assay as above. Settings: shRNA.
Sequence TCTTGACATTCATCTCTTCAGG has a sensor-assay potency score (higher = more potent) of -0.927. In the case of TCTATCTTTACACTCTTGGGGT, the sensor-assay potency score (higher = more potent) is reported as 0.0138. With ATCTTCATCTCTCCAGTCGGGG the sensor-assay potency score (higher = more potent) was -0.885. TTGAACTCTTCAATCTGGTCGG gave a sensor-assay potency score (higher = more potent) of 0.391. TGAACTCTTCAATCTGGTCGGC gave a sensor-assay potency score (higher = more potent) of 0.0317. For TAGGTGATCTTCATCTCTCCAG, the sensor-assay potency score (higher = more potent) was -0.392. In the case of AAGTCTATCTTTACACTCTTGG, the sensor-assay potency score (higher = more potent) is reported as -0.446. In the case of TCGGCAGTGAAGTCTATCTTTA, the sensor-assay potency score (higher = more potent) is reported as -1.13. In the case of TCTTCATCTCTCCAGTCGGGGT, the sensor-assay potency score (higher = more potent) is reported as -1.55.
Note: reference of the scale not given here.
